# This is a sample that favours compounds with a hit; in the whole collection about 4.6% have one here.
# Epigenetic derep = Quantitative High-Throughput Screen for Regulators of Epigenetic Control; Potency, µM (titrated, usually from 53.9 µM), inactives show at the highest dose GFP activation, usual class: activators; AID 1865, 2009; murine LDR cells, GFP reporter derepression, 30 h; 280,000 compounds, 0.2% hits; active = well fitted activation curve with a large enough effect; also: potency is read from the fitted curve at half-maximal effect; % of control where 0% means no effect; nearly all actives have a fitted effect of over 60% in size
#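 In this reporter-derepression format, murine cells bearing a silenced integrated CMV-GFP locus incubate with test compound (30 h, 37 C), then are washed and imaged; fluorescent objects of 20–120 um count as induced cells.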
# D1 antagonist = Antagonist of Human D 1 Dopamine Receptor: qHTS; D(1A) dopamine receptor (Homo sapiens), P21728; HEK293 TREx D1 cells, calcium flux, dopamine EC80; hits give low values; activity change, negative = inhibition, % at 10 µM; 360,000 compounds, 3.2% hits; in the data active = activity change below about -30%; also: % is scaled to controls: 0 for no effect and ±100 for the full control effect
#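 Calcium flux readout: force-coupled, inducible Hek293 Trex D1 line, cells induced overnight at 30 C with tetracycline, dye-loaded 30–90 min at RT. Antagonism scored against EC80 dopamine challenge given 180 s after compound.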
# D1 PAM = Potentiators of Human D1 Dopamine Receptor: qHTS | D(1A) dopamine receptor (Homo sapiens), P21728 | HEK293 TREx D1 cells, calcium flux, dopamine EC20 potentiation | 360,000 compounds, 0.036% hits | potentiation, % at 10 µM; in the data active = potentiation above about 30%; also: 0% is about no effect
# TRHR enhancer = qHTS for Small Molecule Agonists and Allosteric Enhancers of Human TRH Receptor: Primary Screen for Enhancers | TRHR cells, fluo-8 calcium fluorescence, EC20 TRH enhancement | Thyrotropin-releasing hormone receptor (Homo sapiens), P34981 | 360,000 compounds, 0.66% hits | enhancement, % at 2 µM | AID 493056, 2011; in the data active = enhancement above about 30%; also: 0% is about no effect
# Target sequence (P34981 whole entry, looked up): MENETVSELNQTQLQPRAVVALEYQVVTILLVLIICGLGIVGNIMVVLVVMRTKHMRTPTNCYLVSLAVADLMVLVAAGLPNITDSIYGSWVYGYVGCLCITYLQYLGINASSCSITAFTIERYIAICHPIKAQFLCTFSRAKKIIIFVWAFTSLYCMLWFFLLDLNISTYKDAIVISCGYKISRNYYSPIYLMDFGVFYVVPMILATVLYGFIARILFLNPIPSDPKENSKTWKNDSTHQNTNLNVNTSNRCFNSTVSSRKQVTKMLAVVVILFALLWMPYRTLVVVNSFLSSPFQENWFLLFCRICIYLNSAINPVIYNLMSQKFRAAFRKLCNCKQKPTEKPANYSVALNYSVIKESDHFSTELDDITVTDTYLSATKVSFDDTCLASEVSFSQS
#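 TRHR-expressing cells loaded with fluo-8 calcium dye were read kinetically (ex 480/em 530) during compound addition, then stimulated with an EC20 of TRH (10 nM final). Enhancement of the Gq-mediated intracellular calcium response was scored.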
# TRHR ag = qHTS for Small Molecule Agonists and Allosteric Enhancers of Human TRH Receptor: Primary Screen for Agonists; Thyrotropin-releasing hormone receptor (Homo sapiens), P34981; AID 493084, 2011; 360,000 compounds, 0.18% hits; TRHR cells, calcium flux fluo-8, FDSS agonist mode; activation, % at 2 µM; also: 0% is about no effect
#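 Agonist-mode FDSS calcium read (Ex 480/Em 530, 1 s cycles) in 1536-well TRHR cells with fluo-8 dye, after 10-cycle baseline and 23 nL compound addition; TRH at EC20 (10 nM final) added afterwards for the enhancer phase.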
# D1 ag = Allosteric Agonists of the Human D1 Dopamine Receptor: qHTS. 360,000 compounds, 1% hits. D(1A) dopamine receptor (Homo sapiens), P21728. activation, % at 2 µM. HEK293 T-REx D1 cells, calcium flux, agonist mode. AID 504660, 2011; also: 0% is about no effect
#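 Tetracycline-induced HEK293 TREx D1 cells, force-coupled to calcium signalling, were dye-loaded with a no-wash calcium kit. Compound was pin-added after a 10 s baseline. Fluorescence was read kinetically at 1 cycle/s for 180 s, with calcium rises flagged as agonism.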
# Numbers without * were called inactive; · = no result shown; ! = not confirmed by another sample; [ ] = another dose, or the depositor's remark. Rule as the data show it, unless noted: active = activation above about 30%; inactive = the rest.
SMILES,Epigenetic derep,D1 antagonist,D1 PAM,TRHR enhancer,TRHR ag,D1 ag
COc1ccc(NC(=O)Cn2c(=O)n(-c3ccccc3)c(=O)c3c4c(sc32)CCCC4)cc1,6%,-6,1,2,1,2
COC(=O)c1ccc(/C=N/OCC(=O)NCc2ccc(F)cc2)cc1,0%,-51*,-4,-1,-1,1
CN1CCN(Cn2cc(/C=C/C(=O)c3ccccc3)c3ccccc32)CC1,-1%,-5,-5,3,1,6
COc1cc(/C=N\Nc2ccc([N+](=O)[O-])cc2)ccc1OCC(=O)Nc1ccc(C)c(C)c1,6.3µM*,·,·,·,·,·
CC1CN(C(=O)Nc2ccc3snnc3c2)c2ccccc21 (centres undefined),0%,-63*,-7,-1,1,4
CCOc1ccc(CCNC(=O)Cn2ncn3c(cc4ccccc43)c2=O)cc1OCC,0%,0,-4,7,0,0
CO[C@@]1(NC(=O)Cc2cccs2)C(=O)N2C(C(=O)O)=C(COC(N)=O)CSC21 (some centres undefined),1%,·,·,·,·,·
COc1ccc(/C=C/C(=O)c2ccccc2)cc1COc1ccccc1F,0%,10,2,4,0,38*
CCOCCCNC(=O)C1CCN(Cc2ccc(OCc3ccccc3)c(OC)c2)CC1,·,4,2,12,0,5
COc1ccccc1C(CC(=O)c1ccccc1)CC(=O)c1ccccc1,0%,-30,-2,-8,2,30*
COc1cc(Cl)c(C)cc1NC(=O)CN(C)Cc1cccc(OC)c1OC,1%,10,-8,-6,-1,50*
CSc1nnc(C)c(/C=C/Nc2ccc(Cl)cc2)n1,5%,-6,-1,4,31*,80*
CCOC(=O)C1=C(COC(=O)/C=C/c2ccc(OC)c(OC)c2)NC(=O)NC1C (centres undefined),·,3,2,-2,-1,2
O=C(Nc1ccc(NC(=O)c2ccco2)cc1)c1ccco1,·,-2,2,31*,1,0
COc1ccc(S(=O)(=O)Nc2cccc(-c3ccc(N4CCC(C)CC4)nn3)c2)c(OC)c1,2%,13,5,3,0,3
O=S(=O)(c1ccc(F)cc1)N1CCN(c2nc(-c3cccs3)nc3cc(Cl)ccc23)CC1,·,-10,-4,-1,0,2
COc1ccc(-c2nc3nc(C)cc(N4CCN(c5cccc(C(F)(F)F)c5)CC4)n3n2)cc1,-3%,-3,0,0,0,-2
CCOC(=O)Cn1cnc2c(cnn2-c2ccc(Cl)cc2)c1=O,-3%,-49*,-11,13,0,15
O=C(CSc1ccccc1)Nc1cccc(S(=O)(=O)N2CCCC2)c1,0%,-32*,-2,4,-1,5
O=C(Nc1ccc(F)c(Cl)c1)N1CCC(CN2CCOCC2)CC1,0%,2,2,2,0,-2
CC(=O)OC1COC(N2CCc3ccccc32)C(OC(C)=O)C1OC(C)=O (centres undefined),1%,8,1,36*,0,1
CCN(CC)S(=O)(=O)c1cc([N+](=O)[O-])ccc1N=Nc1c(O)[nH]c2ccccc12,18µM*,-11,-2,-2,1,-2
CC1CCc2cc(F)cc3c(O)c(C(=O)NCC4CCCO4)c(=O)n1c23 (centres undefined),0%,-77*,3,2,1,1
COc1ccc(-c2noc(CNC(=O)COc3cccc(C)c3C)n2)cc1,-2%,11,-2,-6,1,15
Cc1ccc(-n2c(CCc3ccccc3)n[nH]c2=S)cc1C,·,-2,-2,31*,0,0

# Source: PubChem BioAssay
